The panel holds about 83,000 compounds, 20% with a hit somewhere; the sample as a whole holds those more often.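 Plates (96-well) were seeded with cells, treated with compound at one concentration, and incubated for 48 hours before percent growth was determined.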 A number with no mark means an inactive call. Calls of active or inactive are those of the source. How the source made its calls: active means growth percent below 10; inactive means the rest.

The first test deals with OVCAR-4 ovarian. Description: NCI-60 one-dose screen, 48 h (100 = growth as untreated, 0 = no growth, -100 = all killed). To be noted: 10 µM unless noted.
With `COc1ccc(/C=N/NC(=O)c2c(N)nn(C)c2Nc2ccccc2)cc1Oc1ccccc1`, the growth was 92.2%.
On the same count and under the same terms, with `COc1ccc(/C=N/N=C(/c2ccccc2)c2ccc3nc(-c4ccc(Cl)cc4)[nH]c3c2)cc1` the figure was 75%; with `O=C(Nc1cc(C(F)(F)F)cc(C(F)(F)F)c1)Nc1ccc2oc(=O)ccc2c1`, 32.6%.
For the compound `CNC(=O)c1cc(N2CCc3cc(NC(=O)Nc4ccc(N5CCN(C)CC5)c(C(F)(F)F)c4)ccc32)ccn1`, the growth is 83.4%.
Same read-out and setting: then `Clc1cccc(/C=N/Nc2nc(N/N=C/c3cccc(Cl)c3)nc(N3CCCCC3)n2)c1`, with 90.2%; and `NS(=O)(=O)c1nnc(/N=C/c2c(O)[nH]c3ccccc23)s1`, with 98.5%; and `COc1ccc(-c2cc(-c3ccc(N(C)C)cc3)n3c(n2)nc2ccccc23)cc1`, with 56.7%.
In the case of `Nc1nc(=O)n([C@H]2C[C@H](O)[C@@H](CO)O2)cc1C=O`, the growth was 78.1%.
Still for that read-out and setting: with `Cc1ccc(-c2csc(N/N=C/c3cccs3)n2)cc1` the figure was 59.6%.
The same measure, in the same setting: with `CCCCCCOC(=O)c1cc(-c2ccc(F)cc2)nc2ccccc12` the figure was 101%.
The same measure, in the same setting: with `COc1cc2oc(-c3cccc(NC(=O)c4cccc([N+](=O)[O-])c4)c3)cc(=O)c2c(OC)c1OC` the figure was 37.6%; with `COc1cccc(N2CCN(C3=C(Cl)C(=O)c4ncccc4C3=O)CC2)c1`, 80.5%.
Turning to `CCCCCCNC(=O)Oc1ccc(/C(=C(/C)c2ccc(Cl)cc2)c2ccc(OCCN3CCCCCC3)cc2)cc1`, the growth was 61%.
As to `C=C(C)[C@@H]1CC[C@]2(COCCCNCCCN)CC[C@]3(C)[C@H](CC[C@@H]4[C@@]5(C)CC[C@H](O)C(C)(C)[C@@H]5CC[C@]43C)[C@@H]12`, the growth is -68.5% (active).
Regarding `COc1ccc(/C(=N\NC(N)=S)c2ccc(Cl)cc2)cc1OC`, the growth is 60.6%.
As to `Brc1ccc2[nH]cc(-c3nn4cc(-c5nccs5)nc4s3)c2c1`, the growth is -4% (active).
Same read-out and setting: then `CN1c2ccccc2Sc2cc(/C=N/Nc3ccnc4cc(Cl)ccc34)ccc21`, with 94%; and `Cn1c(SCC(=O)c2ccc(F)cc2)nc2ccccc2c1=O`, with 79.1%; and `CC(=O)OCCCCN1C=C/C(=C\C(=O)n2ccc3ccccc32)c2ccccc21`, with 85.5%.
On the same count and under the same terms, with `O=C(/C=C/c1ccc(F)cc1)Nc1cccc2cccnc12` the figure was 93.3%; with `CCCCOc1ccc(S(=O)(=O)N2CCN(c3nc(C)cc(N4CCOCC4)n3)CC2)cc1`, 49%.
Same read-out and setting: with `CCCNNC(=O)c1ccc(-c2ccc(NC(=O)CCCCCCC(=O)N[C@H](C(=O)N3C[C@H](O)C[C@H]3C(=O)N[C@@H](C)c3ccc(-c4scnc4C)cc3)C(C)(C)C)cc2)cc1` the figure was 53.6%; with `CCOC(=O)c1cccc(NC2=C(Cl)C(=O)c3nc(C)ccc3C2=O)c1`, 53.7%; with `CC(C)(C)Nc1nc2c(OCCc3ccccc3)cccn2c1-c1cccc(Oc2ccccc2)c1`, 31.2%.
Turning to `O=C(CCCCCCNC(=O)c1csc(Br)n1)NO`, the growth is 69.6%.
With `CCOC(=O)c1c(NC(=O)c2ccc(C(F)(F)F)cc2)sc2c3c(ccc12)OCN(C)C3`, the growth is 82.4%.
Consider `COc1ccccc1/C=C1\Oc2ccc(O)c(O)c2C1=O`, for which the growth was 84%.
Same read-out and setting: with `COc1cccc2c1C=CC1(O2)Oc2cccc(OC)c2C=C1C` (stereo unspecified) the figure was 85.3%; with `COc1ccc(C(C)=C(c2ccc(OCCN3CCCCCC3)cc2)c2ccc(OCCN3CCCCCC3)cc2)cc1`, -66.7% (active); with `O=C(CCCCCCN1CC(=O)N2[C@@H](c3ccccc3Br)c3[nH]c4ccccc4c3C[C@H]2C1=O)NO`, 88.1%.
For `CCC(=C(c1ccc(OCCN2CCCCCC2)cc1)c1ccc(OCCN2CCCCCC2)cc1)c1ccc(Cl)cc1`, the growth is 47.2%.
Consider `CN1CCN(CCNc2nc(-c3cccc(NS(=O)(=O)c4cccc5c(N(C)C)cccc45)c3)cs2)CC1`, for which the growth was 71.5%.
Consider `CC(Nc1c(C#N)cnc2ccc(-c3cncc(-c4n[nH]c(=O)o4)c3)cc12)c1ccccc1` (stereo unspecified), for which the growth is -5.14% (active).
Consider `CC(=O)N(O)CCCCCNC(=O)CCC(=O)N(O)CCCCCNC(=O)CCC(=O)N(O)CCCCCN(CCCCCCCCCC[P+](c1ccccc1)(c1ccccc1)c1ccccc1)CCCCCCCCCC[P+](c1ccccc1)(c1ccccc1)c1ccccc1`, for which the growth was 5.75% (active).
Same read-out and setting: with `Cn1cc(-c2cc3ncnc(Nc4ccc(CC(=O)Nc5nc(C(C)(C)C)cs5)cc4)c3s2)cn1` the figure was 28.2%; with `Cc1cc2nc(C(Cl)Cl)nc(-c3ccc(S(=O)(=O)N(C)C)cc3)n2n1`, 57.2%.

The next test deals with SK-OV-3 ovarian. The test is described as above. To be noted: 10 µM unless noted.
Consider `COc1ccc(/C=N/NC(=O)c2c(N)nn(C)c2Nc2ccccc2)cc1Oc1ccccc1`, for which the growth was 112%.
The same measure, in the same setting: with `COc1ccc(/C=N/N=C(/c2ccccc2)c2ccc3nc(-c4ccc(Cl)cc4)[nH]c3c2)cc1` the figure was 93.2%; with `O=C(Nc1cc(C(F)(F)F)cc(C(F)(F)F)c1)Nc1ccc2oc(=O)ccc2c1`, -1.5% (active).
For `COc1ccc(/C=N/NC(=O)CSc2nc(-c3cnccn3)cc(-c3cccs3)c2C#N)cc1OC`, the growth is 120%.
For `CNC(=O)c1cc(N2CCc3cc(NC(=O)Nc4ccc(N5CCN(C)CC5)c(C(F)(F)F)c4)ccc32)ccn1`, the growth was 107%.
As for `Clc1cccc(/C=N/Nc2nc(N/N=C/c3cccc(Cl)c3)nc(N3CCCCC3)n2)c1`, the growth is 109%.
On to `NS(=O)(=O)c1nnc(/N=C/c2c(O)[nH]c3ccccc23)s1`, for which the growth was 99.5%.
The same measure, in the same setting: with `COc1ccc(-c2cc(-c3ccc(N(C)C)cc3)n3c(n2)nc2ccccc23)cc1` the figure was 55.5%.
On the same count and under the same terms, then `Nc1nc(=O)n([C@H]2C[C@H](O)[C@@H](CO)O2)cc1C=O`, with 116%; and `Cc1ccc(-c2csc(N/N=C/c3cccs3)n2)cc1`, with 101%; and `CCCCCCOC(=O)c1cc(-c2ccc(F)cc2)nc2ccccc12`, with 87.4%.
`COc1cc2oc(-c3cccc(NC(=O)c4cccc([N+](=O)[O-])c4)c3)cc(=O)c2c(OC)c1OC`: the growth is 85.9%.
On the same count and under the same terms, with `COc1cccc(N2CCN(C3=C(Cl)C(=O)c4ncccc4C3=O)CC2)c1` the figure was 93.8%.
For `CCCCCCNC(=O)Oc1ccc(/C(=C(/C)c2ccc(Cl)cc2)c2ccc(OCCN3CCCCCC3)cc2)cc1`, the growth was 96%.
As for `C=C(C)[C@@H]1CC[C@]2(COCCCNCCCN)CC[C@]3(C)[C@H](CC[C@@H]4[C@@]5(C)CC[C@H](O)C(C)(C)[C@@H]5CC[C@]43C)[C@@H]12`, the growth is 105%.
For `COc1ccc(/C(=N\NC(N)=S)c2ccc(Cl)cc2)cc1OC`, the growth was 18.3%.
`Brc1ccc2[nH]cc(-c3nn4cc(-c5nccs5)nc4s3)c2c1`: the growth is 61.5%.
For `CN1c2ccccc2Sc2cc(/C=N/Nc3ccnc4cc(Cl)ccc34)ccc21`, the growth was 102%.
Regarding `Cn1c(SCC(=O)c2ccc(F)cc2)nc2ccccc2c1=O`, the growth is 95.7%.
Same read-out and setting: then `CC(=O)OCCCCN1C=C/C(=C\C(=O)n2ccc3ccccc32)c2ccccc21`, with 97.6%; and `O=C(/C=C/c1ccc(F)cc1)Nc1cccc2cccnc12`, with 90.2%.
With `CCCCOc1ccc(S(=O)(=O)N2CCN(c3nc(C)cc(N4CCOCC4)n3)CC2)cc1`, the growth was -11.6% (active).
Turning to `CCCNNC(=O)c1ccc(-c2ccc(NC(=O)CCCCCCC(=O)N[C@H](C(=O)N3C[C@H](O)C[C@H]3C(=O)N[C@@H](C)c3ccc(-c4scnc4C)cc3)C(C)(C)C)cc2)cc1`, the growth is 18.5%.
As to `CCOC(=O)c1cccc(NC2=C(Cl)C(=O)c3nc(C)ccc3C2=O)c1`, the growth was 98%.
Still for that read-out and setting: then `CC(C)(C)Nc1nc2c(OCCc3ccccc3)cccn2c1-c1cccc(Oc2ccccc2)c1`, with -1.76% (active); and `O=C(CCCCCCNC(=O)c1csc(Br)n1)NO`, with 56.3%; and `CCOC(=O)c1c(NC(=O)c2ccc(C(F)(F)F)cc2)sc2c3c(ccc12)OCN(C)C3`, with 93.5%.
As to `O=C1C(N2CCN(c3ccccc3)CC2)=C(Cl)C(=O)c2ncccc21`, the growth was 91.5%.
In the case of `COc1ccccc1/C=C1\Oc2ccc(O)c(O)c2C1=O`, the growth is 105%.
Still for that read-out and setting: then `COc1cccc2c1C=CC1(O2)Oc2cccc(OC)c2C=C1C` (stereo unspecified), with 65.5%; and `COc1ccc(C(C)=C(c2ccc(OCCN3CCCCCC3)cc2)c2ccc(OCCN3CCCCCC3)cc2)cc1`, with 72.9%.
For the compound `O=C(CCCCCCN1CC(=O)N2[C@@H](c3ccccc3Br)c3[nH]c4ccccc4c3C[C@H]2C1=O)NO`, the growth is 75.5%.
Same read-out and setting: then `Cc1ccc2c(n1)C(=O)C(Cl)=C(Nc1cccc(C(F)(F)F)c1)C2=O`, with 89.8%; and `CCC(=C(c1ccc(OCCN2CCCCCC2)cc1)c1ccc(OCCN2CCCCCC2)cc1)c1ccc(Cl)cc1`, with 96.7%.
With `CN1CCN(CCNc2nc(-c3cccc(NS(=O)(=O)c4cccc5c(N(C)C)cccc45)c3)cs2)CC1`, the growth was 91.6%.
Turning to `CC(Nc1c(C#N)cnc2ccc(-c3cncc(-c4n[nH]c(=O)o4)c3)cc12)c1ccccc1` (stereo unspecified), the growth was 3.52% (active).
The same measure, in the same setting: with `CC(=O)N(O)CCCCCNC(=O)CCC(=O)N(O)CCCCCNC(=O)CCC(=O)N(O)CCCCCN(CCCCCCCCCC[P+](c1ccccc1)(c1ccccc1)c1ccccc1)CCCCCCCCCC[P+](c1ccccc1)(c1ccccc1)c1ccccc1` the figure was -10% (active).
The same measure, in the same setting: with `Cn1cc(-c2cc3ncnc(Nc4ccc(CC(=O)Nc5nc(C(C)(C)C)cs5)cc4)c3s2)cn1` the figure was 26.2%; with `CCOC(=O)C1=C(C)NC(C)=C(C(=O)OC(C)C)C1c1cccc(C#N)c1` (stereo unspecified), 132%.
For `Cc1cc2nc(C(Cl)Cl)nc(-c3ccc(S(=O)(=O)N(C)C)cc3)n2n1`, the growth was 50.5%.

These data come from PubChem BioAssay (NCI).
